The panel holds about 83,000 compounds, 20% with a hit somewhere; the sample as a whole holds those more often.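 Plates (96-well) were seeded with cells, treated with compound at one concentration, and incubated for 48 hours before percent growth was determined.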 A number with no mark means an inactive call. The source made the active and inactive calls. The calls were made as follows: active = growth percent below 10; inactive = the rest.
Tests used:
Test in all cases: NCI-60 one-dose screen, 48 h (100 = growth as untreated, 0 = no growth, -100 = all killed)
Conditions in all cases: 10 µM
SK-MEL-2 melanoma = test system: SK-MEL-2 melanoma
EKVX NSCLC = test system: EKVX NSCLC
SN12C renal = test system: SN12C renal
UO-31 renal = test system: UO-31 renal
TK-10 renal = test system: TK-10 renal
ACHN renal = test system: ACHN renal
CAKI-1 renal = test system: CAKI-1 renal
A498 renal = test system: A498 renal
MOLT-4 leukemia = test system: MOLT-4 leukemia
CCRF-CEM leukemia = test system: CCRF-CEM leukemia

SMILES	growth (SK-MEL-2 melanoma) [%]	growth (EKVX NSCLC)	growth (SN12C renal)	growth (UO-31 renal) [%]	growth (TK-10 renal)	growth (ACHN renal) [%]	growth (CAKI-1 renal)	growth (A498 renal) [%]	growth (MOLT-4 leukemia)	growth (CCRF-CEM leukemia)
COc1cc(OC)cc(-c2n/c(=C\c3c(O)[nH]c4ccc(OC)cc34)cc3c2=Nc2ccccc2-3)c1	108	96.6%	107%	71.2	125%	114	90.6%	90.6	12.4%	
CC(=O)Nc1ccc2c(c1)C(N1CC3CCC(CC3)C1)c1ccccc1-2 (configuration not stated)	96.7	88.5%	86.8%	66.7	113%	93	70.9%	78.5	63.5%	74.5%
COc1ccc(-c2n/c(=C\c3c(O)[nH]c4ccccc34)cc3c2=Nc2ccccc2-3)cc1	84.5	72.4%	91.6%	58.3	97.5%	98.7	71.6%	56.2	2.65% (active)	
O=C(OCC1OC(n2cc(C(F)(F)F)c(=O)[nH]c2=O)CC1OC(=O)c1ccc([N+](=O)[O-])cc1)c1ccc([N+](=O)[O-])cc1 (configuration not stated)	78	107%	43.4%	50.3	86.7%	16	38.6%	60.6	77.4%	
CCOc1nc(-c2ccccc2)cc2c(O)c(C(=O)NC(C)C)[nH]c(=O)c12	126	105%	114%	80.2	133%	97.6	94.2%	100	99.1%	58.2%
Cc1cn(C(=O)/C(Cl)=C(/Cl)C(=O)O)c2ccccc12	105	81.7%	97.6%	59.1	127%	97.8	97.9%	124	103%	37.2%
Cc1ccc2nc3[nH]c(=O)[nH]c(=O)c3c(N)c2c1	98	59.9%	72.6%	54.9	78.2%	60.2	58%	115	86.6%	77.7%
COC(=O)CCCCCCCCC(C)c1ccc(C(C)=O)cc1 (configuration not stated)	96	95.3%	110%	96.9	98.3%	99.3	97.6%	112	89.8%	111%
CCN1CCOC1C(C)C (configuration not stated)	95.3	107%	99.8%	79.5	130%	102	98.2%	98.8	94.3%	103%
O=C(O)c1ccccc1C(=O)c1cccc2c(F)cccc12	103	108%	100%	87.1	110%	98.2	104%	130	93.1%	92.3%
COc1ccc2c(c1)/C(=C/c1cc(OC)c(OC)c(OC)c1)C(=O)N2C	24.3	47.3%	25.3%	16.9	22.1%	26.9	-8.56% (active)	23.4	16%	20.4%
Nc1cc2c(cc1Cl)-c1ccc(Cl)cc1C2=O	95.7	67.7%	93.1%	61.6	117%	98.4	96.4%	95.7	81.4%	86.1%
COc1ccccc1Cn1cc2c(c1-c1ccccc1)CCc1cnoc1-2	49.2	46.3%	50.2%	34.1	81.4%	49.3	4.31% (active)	43.2	38.8%	30.5%
CCCCCCCCCCCCCC[n+]1ccc(C)cc1	13.2	-36.2% (active)	-2.55% (active)	23.7	-41.2% (active)	21.5	31.7%	39.2	-36.6% (active)	-35.4% (active)

From PubChem BioAssay (NCI)
